Hits are enriched below; roughly 2.4% of the tested compounds scored in any of these assays.
Cardiac RTF inh: cardiac RTF calcium desensitization; IANBD-labeled cardiac RTF, Ca2+ fluorescence; inhibition, % at 7.15 µM; hit rate 0.12% among 340,000;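 active means inhibition above the mean inhibition of all tested compounds plus 3 SD, cut at about 17% in these data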;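 further: assay run at fixed EC70 calcium of 1.6 mM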
CRFR2-BP ag: agonists of human CRF-binding protein/CRF-R2 receptor complex | HEK293 CRF-R2/CRF-BP, calcium dye fluorescence (FLIPR); percent of saturating CRF peptide response | activation, % at 13.2 µM | hit rate 0.46% among 350,000 | AID 588473;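 active means activation of at least 50%, plus an integration ratio under a set limit after plate pattern correction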
TMEM16A act: activates or potentiates the mouse TMEM16A chloride channel. Q8BHY3. HEK293 TMEM16A/YFP-H148Q/I152L, iodide quench fluorescence; hits give low values. B-score at 10 µM. hit rate 0.3% among 340,000. AID 623877;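 active means fluorescence-ratio B-score plate-corrected deviation score at least 3 library SD below zero, with starting fluorescence score within 5 deviations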;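 further: channel opened by trigger with iodide after compound preincubation; score built on the fluorescence ratio of max minus min over baseline; more negative score means more quench and so TMEM16A activation or potentiation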
CRFR2-BP antag: CRF-BP/CRF-R2 complex antagonism; inhibition, % at 11.8 µM; hit rate 0.59% among 350,000; HEK293 CRF-R2/CRF-BP, CRF-induced calcium fluorescence;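 active means inhibition of the ligand-induced calcium signal above about 50% at the single tested concentration, limit read from the data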
ANO1 block: inhibitors of mouse TMEM16A calcium-activated chloride channel. AID 588511. hit rate 1.2% among 310,000. normalized B-score (activity score, 25-100; higher = stronger inhibition) at 10 µM. HEK293 TMEM16A/YFP iodide influx fluorescence, ionomycin. Q8BHY3;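 active means ratio plate-corrected score three or more library SD toward inhibition, starting fluorescence score within five deviations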;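 further: score derived from kinetic fluorescence span divided by baseline fluorescence per well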
cardiac RTF act: cardiac RTF calcium sensitization. P19429+P45379. IANBD-labeled TnC RTF fluorescence at EC20 calcium; 0% EC20 calcium, 100% full calcium. hit rate 0.24% among 340,000. activation, % at 7.2 µM;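 active means activation above the mean over all tested compounds plus 3 SD, cut at about 30% in these data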;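 further: rise in fluorescence read as greater calcium sensitivity of cardiac thin filaments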
Of the large screens only hits and unclear results are named; the others gave an inactive call.

O=C(COc1ccc(Cl)cc1Cl)NC(=S)Nc1ccccc1C(=O)O	ANO1 block 25 (no result: Cardiac RTF inh, CRFR2-BP ag, TMEM16A act, CRFR2-BP antag, cardiac RTF act)
COc1ccc(NC(=S)N2CCC(C(O)(c3ccccc3)c3ccccc3)CC2)cc1	none
O=C(COC(=O)/C=C/c1ccccc1)NC1CCCCCC1	none (no result: ANO1 block)
COc1ccccc1N1CCN(C(=O)C(=O)c2cn(CC(=O)N3CCCCCC3)c3ccccc23)CC1	none
CC(C)(C)c1cc(CCC(=O)NNC(=O)c2ccco2)cc(C(C)(C)C)c1O	none
CCN(CC)c1ccc(/C=C(\C#N)C(=O)NCc2ccco2)cc1	none (no result: Cardiac RTF inh, CRFR2-BP ag, TMEM16A act, CRFR2-BP antag, cardiac RTF act)
Cc1ccc(S(=O)(=O)n2cccc2C)cc1	none (no result: Cardiac RTF inh, cardiac RTF act)
COc1ccc(C)cc1NC(=O)C1CCCN1S(=O)(=O)c1ccccc1F (configuration not stated)	none (no result: ANO1 block)
CCSc1cc(N2CCCC2)nc(-c2ccc(C)cc2)n1	none
Cn1c(C(C)(O)C(O)c2ccccc2)nc2ccccc21 (configuration not stated)	none (no result: Cardiac RTF inh, CRFR2-BP ag, TMEM16A act, CRFR2-BP antag, cardiac RTF act)
O=[n+]1c2c(n([O-])c3cc(F)c(N4CCCC4)cc31)CCCC2	CRFR2-BP ag 55.2, cardiac RTF act 79.1
CCOC(=O)c1ccccc1NC1CC(=O)N(c2ccccc2C)C1=O (configuration not stated)	none
Cc1onc(-c2ccccc2Cl)c1C(=O)NCc1ccc(S(N)(=O)=O)cc1	none
O=C(Nc1ccc(Cl)cc1)c1cc2nc(-c3ccco3)cc(C(F)(F)F)n2n1	none
CC(C)CCCC(C)NC(=O)c1cc(S(=O)(=O)N2CCCCC2)ccc1N1CCOCC1 (configuration not stated)	none (no result: ANO1 block)
O=C(NCc1ccccc1)C12CC3CC(CC(C3)C1)C2	none
CCOC(=O)c1sc(=NC(=O)c2cccs2)n(C)c1C	none
O=C(Nc1ccc(N2CCCCCC2)cc1)c1ccccc1Cl	CRFR2-BP antag 81
CC(C)(C)c1ccc(C2=CC(c3ccccc3)n3ncnc3N2)cc1 (configuration not stated)	ANO1 block 100
O=C(CCCc1ccccc1)N1CCN(c2ccc([N+](=O)[O-])cc2)CC1	CRFR2-BP antag 68
N#CCCn1nc(-c2ccc([N+](=O)[O-])cc2)cc1Nc1ccccc1NC(=O)C(F)(F)F	none
CCN(CC)c1ccc(N=Cc2ccc(N(CC)CC)cc2O)cc1	CRFR2-BP ag 94
C=CCC1(CC=C)CCCN1C(=O)c1cc(COc2cccc(OC)c2)on1	none
C=CCn1c(C)cc(C(=O)CSc2nnc(Cc3ccccc3)o2)c1C	CRFR2-BP antag 56
COc1cc(C=CC(=O)OCC=Cc2ccc3c(c2)OCO3)cc(OC)c1OC	none (no result: ANO1 block)
Cc1ccc(OCCC(=O)OCC(=O)Nc2ccc(F)cc2)cc1	none
CCOC(=O)C1CCCN(CCC(=O)Nc2cc(OC)ccc2OC)C1 (configuration not stated)	none
COc1ccc(C2C(C#N)=C(N)SC(N)=C2C#N)cc1OC	cardiac RTF act 35.7
Cc1cccc(N(C(=O)c2nsc(Cl)c2Cl)C(C(=O)NC2CCCC2)c2ccc(O)cc2)c1C (configuration not stated)	CRFR2-BP antag 91
C[n+]1cc(C(=O)N2CCCCC2)ccc1/C=C/c1c[nH]c2ccccc12	CRFR2-BP ag 79, cardiac RTF act 143
N#C/C(=C\c1ccc(-c2ccccc2C(=O)O)o1)c1nc2ccccc2[nH]1	none
CCn1cc(C2=NOC(C(=O)Nc3ccccc3C(=O)OC)C2)c(C)n1 (configuration not stated)	CRFR2-BP antag 52
Nc1nn(S(=O)(=O)c2ccccc2)cc1-c1ccc([N+](=O)[O-])cc1	CRFR2-BP antag 50
CCc1ccc2oc(-c3ccc(OC)cc3)cc(=Nc3cccc(C(=O)O)c3)c2c1	none
Cc1ccc(N(C(=O)Cn2nnc3ccccc32)C(C(=O)NC2CCCCC2)c2cn(C)nc2C)cc1 (configuration not stated)	none
Cc1nc([N+](=O)[O-])cn1-c1nc2ccccn2c1[N+](=O)[O-]	none
NC(=O)CSc1nnnn1-c1ccc2c(c1)OCCO2	CRFR2-BP antag 81
NC(=O)COC(=O)c1cccc(S(=O)(=O)N2CCCCC2)c1	CRFR2-BP antag 86
NC(=O)C1(N2CCCCC2)CCN(C(=O)Nc2ccccc2C(F)(F)F)CC1	ANO1 block 100 (no result: Cardiac RTF inh, TMEM16A act, cardiac RTF act)
CCN(CC)c1ccc(/C=C/c2cccc[n+]2C)c(OC)c1	CRFR2-BP ag 55, cardiac RTF act 75
COc1ccc(N(CC(=O)NCCSc2ccccn2)S(=O)(=O)c2ccc(C)cc2)cc1OC	CRFR2-BP antag 55
O=C(O)c1cc(NN=C2c3ccccc3-c3ccccc32)ccc1Cl	CRFR2-BP antag 50
O=C(COc1ccc(Cl)cc1Cl)Nc1ccccc1NS(=O)(=O)c1cccs1	CRFR2-BP antag 51
CCOc1ccccc1NC(=O)C1CCCN1S(=O)(=O)c1ccccc1C(F)(F)F (configuration not stated)	CRFR2-BP antag 82 (no result: ANO1 block)
COC(=O)c1c(C)[nH]c(O)c1C=Nc1ccc(Oc2ccccc2)cc1	CRFR2-BP ag 59
Cc1ccc(NS(=O)(=O)c2cc([N+](=O)[O-])ccc2NNC(=S)Nc2cc(C)ccc2C)c(C)c1	ANO1 block 100
Nc1nc(CSCc2ccccc2)nc(N2CCOCC2)n1	TMEM16A act -15
O=C(Nc1nnc(-c2cccs2)o1)c1cccc(Oc2ccccc2)c1	ANO1 block 25
COc1ccc(/C=C/C(=O)c2ccccc2)cc1Cn1nnc2ccccc21	none
CC(OC(=O)c1ccc(-c2ccc(O)cc2)cc1)C(=O)NC1CCCCC1C (configuration not stated)	CRFR2-BP antag 59.9
CN(c1ccccc1)S(=O)(=O)c1cccc(NC(=O)COc2cccc([N+](=O)[O-])c2)c1	CRFR2-BP antag 52 (no result: ANO1 block)
COc1ccc(/C=C2\SC(=S)N(CC3CCCO3)C2=O)cc1 (configuration not stated)	none
OCCN1CCOCCOc2ccccc2OCCOCC1	none
CN(CCc1ccccn1)C(=O)CCC1CCCN(C(=O)c2ccsc2)C1 (configuration not stated)	none
Cc1ccc(N2C(=O)N(Cc3ccccc3C)c3ccccc3S2(=O)=O)cc1	none
Cc1ccc(C(C)C)cc1OCC(=O)N/N=C/c1ccc2c(c1)OCCO2	ANO1 block 100
COc1cccc2cc(C(=O)NCCN3CCOCC3)c(=O)oc12	none
Cc1nn(C)c(C)c1NC(=O)c1cc2nc(-c3ccco3)cc(C(F)(F)F)n2n1	CRFR2-BP antag 134
O=[N+]([O-])c1ccc(NC(=S)N2CCc3ccccc32)cc1	ANO1 block 100
COc1ccc(C2=CC(=O)C[C@H](c3ccc(F)cc3)C2)cc1F	TMEM16A act -6.6 (no result: ANO1 block)
CCC/C(C#Cc1ccc(N(C)C)cc1)=C1/c2ccccc2C(=O)N1c1ccccc1	CRFR2-BP ag 79, cardiac RTF act 114 (no result: ANO1 block)

Bioassay records deposited in PubChem BioAssay by several laboratories.
